According to the supplement of paper PMC7801607:

Key:
CHO = experiment: % viability of CHO cells (MTT); higher = less toxic; details: 48 h
Outline: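 CHO cells seeded at 10^6 cells/well were exposed to compound at 2 or 20 µM for 48 h. Survival, as percent of untreated cells, was measured with the colorimetric tetrazolium (MTT) assay.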

HepG2-A16-CD81 = experiment: % inhibition of HepG2 viability (CellTiter-Glo); higher = more toxic; details: 5 µM
[1] = system: Plasmodium falciparum NF54 stage IV/V gametocytes; experiment: % inhibition of gametocyte viability (PrestoBlue); higher = more inhibition; details: 48 h
Outline: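 Compound was tested at 1 or 5 µM against Stage IV/V NF54 gametocytes plated at 100 µL/well (2% gametocytaemia, 5% haematocrit). After 48 h of stationary, hypoxic incubation at 37 °C, 10 µL PrestoBlue was added for 2 h before reading 612 nm fluorescence from 70 µL of transferred supernatant. Gametocyte viability inhibition, as a percentage, was scaled against vehicle and kill controls from a single run.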

[2] = system: Plasmodium falciparum NF54 asexual blood stage; experiment: % inhibition of asexual blood stage proliferation (pLDH); higher = more inhibition; details: 72 h
Outline: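 In 96-well plates, compound at 2 or 20 µM was added to Plasmodium falciparum NF54 ring-stage cultures (1% haematocrit, 2% parasitaemia). Plates were incubated for 72 h at 37 °C in 4% CO2, 3% O2 and 93% N2, and survival was then read at 620 nm using the parasite lactate dehydrogenase assay. Inhibition of asexual proliferation, expressed as a percentage, was normalised to controls.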

[3] = system: Plasmodium falciparum NF54 stage IV/V gametocytes; experiment: % inhibition of gametocyte viability (ATP bioluminescence); higher = more inhibition; details: 24 h
Outline: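 Density gradients were used to enrich stage IV/V NF54 gametocytes, which were then seeded into 96-well plates at 30,000 per well with compound at 1 or 5 µM. The plates were incubated at 37 °C for 24 h, and ATP was measured with the Promega BacTiter Glo bioluminescence system. Percent inhibition of gametocyte viability was normalised to the plate controls from a single run.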

[4] = system: Plasmodium falciparum NF54 stage IV/V gametocytes; experiment: % inhibition of gametocyte viability (luciferase reporter); higher = more inhibition; details: 48 h
Outline: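 Percent inhibition came from luminescence and was normalised to controls in a single run. Gametocytes (stage IV/V, NF54-Pfs16-GFP-Luc line, 2% gametocytaemia, 2% haematocrit) were treated with compound at 1 or 5 µM and incubated for 48 h at 37 °C without agitation under hypoxia. Readings used 30 µL lysate with 30 µL Promega luciferin substrate on a GloMax-Multi+ reader, integrating for 10 s.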

[5] = system: Plasmodium berghei ANKA liver stage in HepG2-A16-CD81; experiment: % inhibition of liver stage parasite viability (luciferase); higher = more inhibition; details: 5 µM; 48 h
Method: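 Single-concentration screen of the MMV Pandemic Response Box. P. falciparum NF54 asexual blood stages: pLDH assay, 72 h at 37 °C, 2 and 20 µM, n=2. Stage IV/V gametocytes (NF54): luciferase reporter (NF54-Pfs16-GFP-Luc, 48 h), ATP bioluminescence (24 h) and PrestoBlue (48 h) at 1 and 5 µM, n=1. P. berghei liver stage (luciferase in HepG2-A16-CD81, 48 h post infection) at 5 µM, n=4. All normalised to DMSO and kill controls as % inhibition.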
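Wherever % inhibition of HepG2 viability (CellTiter-Glo) is given: HepG2-A16-CD81 hepatoma cells plated as in the liver-stage assay but without sporozoites, with DMSO wells as negative and 25 µM puromycin as positive control.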

| Structure (SMILES) | % viability of CHO cells (CHO; 2 µM) | % viability of CHO cells (CHO; 20 µM) | % inhibition of HepG2 viability (HepG2-A16-CD81) | % inhibition of gametocyte viability ([1]; 1 µM) | % inhibition of gametocyte viability ([1]; 5 µM) | % inhibition of asexual blood stage proliferation ([2]; 2 µM) | % inhibition of asexual blood stage proliferation ([2]; 20 µM) | % inhibition of gametocyte viability ([3]; 1 µM) | % inhibition of gametocyte viability ([3]; 5 µM) | % inhibition of gametocyte viability ([4]; 1 µM) | % inhibition of gametocyte viability ([4]; 5 µM) | % inhibition of liver stage parasite viability [5] |
| --- | --- | --- | --- | --- | --- | --- | --- | --- | --- | --- | --- | --- |
| CCc1nc(N)nc(N)c1C#CCc1ccccc1 | 105% | 92.5% | 5.43% | 1.8% | < 0% | 66% | 97.2% | < 0% | < 0% | 5.41% | < 0% | 76.9% |
| O=C(Nc1ncc(Cc2cccc3ccccc23)s1)C1CCCCC1 | 83.3% | 53.3% | 7.25% | 16.9% | < 0% | 22.6% | 42.9% | < 0% | < 0% | < 0% | 0.604% | -13.3% |
| Cc1c(N)cccc1Cn1ccc(OCCc2cccs2)cc1=O | 240% | 54.9% | 5.54% | < 0% | < 0% | 6.4% | 22.2% | 0.516% | < 0% | < 0% | < 0% | 17% |
| O=C(O)CSc1cc(NS(=O)(=O)c2cccc3cccnc23)c2ccccc2c1O | 95.5% | 80.9% | 2.37% | < 0% | 29.3% | 70.5% | 81% | 0.374% | < 0% | < 0% | < 0% | 35.4% |
| COc1ccc(CNC(=O)C(NS(=O)(=O)c2ccc3nc(C)sc3c2)C(C)C)cc1 (stereo not drawn) | 105% | 75.8% | 3.43% | 48.7% | 50.8% | 81.6% | 111% | < 0% | < 0% | 13.6% | < 0% | 21.7% |
| O=C(O)COc1cccc2c1CC[C@](O)(COC(=O)N(c1ccccc1)c1ccccc1)C2 | 92.5% | 105% | -9.51% | 23.2% | 25.8% | 11.3% | -4.41% | < 0% | < 0% | 1.62% | < 0% | 13.6% |
| CN1CCN(Cc2ccc(-c3cnc4[nH]cc(-c5ccc6[nH]ccc6c5)c4c3)cc2)CC1 | 68% | 26.3% | 21.4% | 10% | < 0% | 66% | 66.9% | 11% | 65.5% | < 0% | < 0% | 33.2% |
| CONC(=N)c1ccc(-c2ccc(-c3ccc(C(=N)NOC)cc3)o2)cc1 | 111% | 121% | 2.49% | 11.8% | 9.28% | -3.01% | 1.5% | 0.615% | < 0% | < 0% | < 0% | 4.65% |
| O=C(CCc1ccc2c(c1)OCO2)NCc1ccc(-c2ccccc2F)cc1 | 87.7% | 94.9% | 8.8% | < 0% | < 0% | -4.07% | -11.2% | 4.23% | < 0% | < 0% | < 0% | 43.9% |
| CC[C@H](NC(=O)[C@H](C)NC)C(=O)N1C[C@@H](O)C[C@H]1Cc1c(-c2[nH]c3cc(F)ccc3c2C[C@@H]2C[C@H](O)CN2C(=O)[C@H](CC)NC(=O)[C@H](C)NC)[nH]c2cc(F)ccc12 | 102% | 117% | 15% | 5.89% | 54.9% | 75.7% | 83.1% | 28.6% | 76.9% | 17% | 56% | 37.5% |
| COC(=O)Nc1nc2cc(S(=O)c3ccccc3)ccc2[nH]1 (stereo not drawn) | 118% | 78% | 12.1% | 10.1% | 11.8% | 8.21% | 7.99% | 1.75% | < 0% | < 0% | < 0% | 9.84% |
| O=C(O)c1ccccc1Sc1ncnc2sc3c(c12)CCC3 | 103% | 89.7% | 4.01% | 20% | 18.3% | -19.5% | -13.7% | 2.23% | < 0% | < 0% | < 0% | -30.6% |
| COC(=O)Nc1nc2cc(Sc3ccccc3)ccc2[nH]1 | 103% | 101% | 32.9% | < 0% | 11.8% | -7.16% | 5.37% | 3.38% | < 0% | < 0% | < 0% | -25.4% |
| c1ccc(Cn2c(-c3ccccn3)nc3ccccc32)cc1 | 75.8% | 117% | 1.97% | -0.335% | 3.56% | 5.52% | 19.5% | < 0% | < 0% | < 0% | 11.3% | -11% |
| Nc1cnn(C2OC(CO)C(O)C2O)c(=O)n1 (stereo not drawn) | 109% | 110% | 9.61% | < 0% | 12.5% | 61.7% | 38.4% | 3.6% | < 0% | 4.96% | 6.45% | -44.9% |
| CC(C)Oc1ccc(-c2nc(-c3cccc4c3CC[C@@H]4NCCO)no2)cc1C#N | 113% | 117% | -1.14% | 16.7% | 7.83% | 78.4% | 87.9% | 14.3% | 84.7% | < 0% | < 0% | 21.6% |
| NCCCc1ccccc1C(=O)Nc1ncc([N+](=O)O)s1 | 104% | 62.7% | 0.282% | 32.9% | 23.9% | -16.4% | -1.52% | 0.0401% | < 0% | < 0% | < 0% | 7.1% |
| COC1CC2CCC(C)C(O)(O2)C(=O)C(=O)N2CCCCC2C(=O)OC(C(C)CC2CCC(OCCO)C(OC)C2)CC(=O)C(C)/C=C(\C)C(O)C(OC)C(=O)C(C)CC(C)/C=C/C=C/C=C/1C (stereo not drawn) | 92.8% | 106% | 1.51% | < 0% | 4.18% | 26.6% | 90.3% | 2.16% | 37.2% | 15% | 4.08% | 0.0625% |
| CN(O)C(=O)c1cc2c(CN3CCC[C@H]3C(N)=O)cn(Cc3ccc(F)cc3)c2cn1 | 96% | 119% | -5.55% | 31.6% | 30.7% | 16.8% | 52.7% | < 0% | < 0% | < 0% | < 0% | 24.6% |
